Data on 40 molecules can be found in PubChem BioAssay (Tox21).

The structures appear in SMILES notation. Inconclusive results are not listed. Where a call stands in place of a potency, no number is given. Active and inactive are the calls of the source. The call rests on the fitted dose curve.
Potency means the concentration at half of the fitted maximal effect.

The test can be described thus: qHTS assay for small molecule disruptors of the mitochondrial membrane potential - cell viability (AID 720634). Further: nearly all actives have a fitted effect of over 20% in size.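 On activity change, negative = cytotoxicity: human HepG2 liver cancer cells.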 The settings on record: HepG2 viability, ATP luminescence (CellTiter-Glo), 1 h; series mostly up to 83.2 µM. The source says:
U.S. Tox21 Program National Center for Advancing Translational Sciences [NCATS] NIH Chemical Genomics Center [NCGC] U.S. Environmental Protection Agency [EPA] National Institutes of Environmental Health Sciences [NIEHS] National Toxicology Program [NTP] U.S. Food and Drug Administration [FDA] Tox21 Assay Overview: Mitochondrial membrane potential (MMP), one of the parameters for mitochondrial function, is generated by mitochondrial electron transport chain that creates an electrochemical gradient by a series of redox reactions. This gradient drives the synthesis of ATP, a crucial molecule for various cellular processes. Measuring MMP in living cells is commonly used to assess the effect of chemicals on mitochondrial function; decreases in MMP can be detected using lipophilic cationic fluorescent dyes. […] The dye accumulates in the mitochondria of healthy cells as aggregates, with red fluorescence. The mitochondrial potential decreases and the dye could not accumulate in the mitochondria and remains in the cytoplasm in monomers, with green fluorescence. In addition to the mitochondrial potential assay, these cells were also used to test the cytotoxicity by determining the cell viability in the culture based on the quantitation of ATP present. The cytotoxicity was measured in the same assay well of MMP assay.
Tox21 Assay Protocol Summary: 2,000 HepG2 cells in 5 uL/well were dispensed into black, clear-bottom 1536-well plates using a Multidrop Combi (Thermo Scientific) dispenser. The assay plates were incubated for an overnight at 37 C to allow cells to attach to the wells, followed by the transfer of 23 nL compound or DMSO vehicle by a pin tool (Kalypsys). The plates were incubated for 1 hr at 37 C and 5% CO2, followed by the addition of 5 uL of 2X m-MPI dye into each well using Flying Reagent Dispenser (Aurora Discovery) and then CellTiter-Glo reagent was added at 4 uL/well and incubated 30 min at room temperature. Then luminescence intensity was quantified on a ViewLux CCD-based plate reader.
`CCCCCCCC/C=C\CCCCCCCCN`: the Potency entry is “inactive”.
Same read-out and setting: as for `CC1=Nc2ccccc2C1(C)C`, the entry is “inactive”; as for `Oc1c(I)cc(Cl)c2cccnc12`, “inactive”.
For `CCCCCc1ccc(Cl)cc1`, the Potency entry was “inactive”.
For the molecule `Nc1ccc(C(=O)O)c(O)c1`, the Potency entry is “inactive”.
For the molecule `CCC(=O)C(=O)CC`, the Potency result was “inactive”.
`C=C(C)c1cccc(C(=C)C)c1`: the Potency entry was “inactive”.
The same measure, in the same setting: as for `Cc1ccc(C(C)C)cc2c(C)ccc1-2`, the entry is “inactive”; as for `CCC(C)(CCC(C)C)C(=O)[O][Sn]([CH3])([CH3])[O]C(=O)C(C)(CC)CCC(C)C` (stereo not given), “inactive”.
`Cc1ccc(C(=O)O)cc1`: the Potency result was “inactive”.
Still for that read-out and setting: as for `CCCCCC/C=C\CCCCCCCC(=O)O`, the entry is “inactive”.
For `CCc1ccc(Br)cc1`, the Potency result was “inactive”.
As to `CC(C)Cn1cnc2c(N)nc3ccccc3c21`, the Potency result was “inactive”.
On the same count and under the same terms, as for `CC(CCc1ccccc1)NCC(O)c1ccc(O)c(C(N)=O)c1` (stereo not given), the entry is “inactive”; as for `[Cl][Pt-2]([Cl])([Cl])[Cl]`, “inactive”.
As for `FC(F)(F)c1cccc(Cl)c1`, the Potency entry is “inactive”.
On to `CCCC1CCC(=O)CC1`, for which the Potency result is “inactive”.
On to `CCCCCCCCCCOC(=O)c1ccccc1C(=O)OCCCCCCCC`, for which the Potency result was “inactive”.
Still for that read-out and setting: for `C[C@H]1NCc2cc(-c3ccc4c(=O)c(C(=O)O)cn(C5CC5)c4c3OC(F)F)ccc21` the value was “inactive”; for `CCCCCC(C)OC(=O)COc1ccc(Cl)c2cccnc12` (stereo not given), “inactive”; for `CC(C)(C)NSc1nc2ccccc2s1`, “inactive”.
The same measure, in the same setting: for `CN(C)Cc1ccccc1O` the value was “inactive”; for `CN(C)C(=O)COC(=O)Cc1ccc(OC(=O)c2ccc(N=C(N)N)cc2)cc1`, “inactive”.
Turning to `CC1(C)CCC[C@]2(C)[C@H]3CCO[C@]3(C)CC[C@@H]12`, the Potency result was “inactive”.
For the molecule `CC(C)CCCCCOC(=O)CCS`, the Potency result is “inactive”.
For the molecule `Nc1nc(N)nc(-c2cc(Cl)ccc2Cl)n1`, the Potency result was “inactive”.
`O=[N+]([O-])c1cccc(C(F)(F)F)c1`: the Potency entry was “inactive”.
Still for that read-out and setting: for `CC(=O)c1ccc(C(C)=O)cc1` the value was “inactive”; for `CN(C)c1ccc(C(=C2C=CC(=[N+](C)C)C=C2)c2ccc(N(C)C)cc2)cc1`, 54.2 µM (active).
For `c1cnccn1`, the Potency result is “inactive”.
The same measure, in the same setting: for `O=C1CCc2cc(OCCCCc3nnnn3C3CCCCC3)ccc2N1` the value was “inactive”; for `CCCC[P+](C)(CCCC)CCCC`, “inactive”.
Take `O=C(O)O`: the activity change, negative = cytotoxicity was 7.92% [at 8.08 µM] (inactive).
Turning to `OC1CCCc2ccccc21` (stereo not given), the Potency result was “inactive”.
Take `Nc1ccc(Oc2ccc(Cl)cc2)cc1`: the Potency entry was “inactive”.
Consider `O=C(/C=C/c1ccc(O)c(O)c1)O[C@@H](C(=O)O)[C@@H](OC(=O)/C=C/c1ccc(O)c(O)c1)C(=O)O`, for which the Potency entry is “inactive”.
As to `CCCNCCC`, the Potency result is “inactive”.
Take `O=C(O)c1cc(-c2ccc(F)cc2F)ccc1O`: the Potency result was “inactive”.
Same read-out and setting: as for `C=CC(C)(CCC=C(C)C)OC=O` (stereo not given), the entry is “inactive”.
Take `CC1(C)CCC[C@]2(C)[C@H]3CC(=O)O[C@]3(C)CC[C@@H]12`: the Potency entry is “inactive”.
